# Targets with a hit are over-represented here; the source holds about 8,800 in all. About 0.5% of all pairs of compound and target were hits. Unmarked numbers belong to inactive results.
# Compound: CNC(=O)C1=CC=CC=C1NC2=NC(=NC=C2Cl)NC3=C(C=C(C=C3)N4CCOCC4)OC
# Assay: log2 fold change, soluble protein after heating vs DMSO (PISA); higher = thermal stabilisation; K562 lysate, 10 uM; active = over 0.2 and 3.5 SD of the protein, either way, in both replicates (recomputed)
# How it was run: (§1)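 K562 pellets were dounce-homogenised in PBS pH 7.4 containing 1 mM MgCl2, and the crude extract, at 1 mg/mL protein, was exposed to 10 μM compound for 30 min. Aliquots were heated for 3 min across 48°C-58°C, pooled, brought to 0.5% NP-40 at 4°C and spun at 21,000xg for 90 min, with the supernatant taken as soluble protein. TMTpro 16plex LC-MS/MS with equalised channel sums quantified that protein. Values are log-two fold changes in thermal stability relative to solvent controls, taken from duplicates.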
# UniProt Q92759, sequence (Q92759 whole entry, looked up): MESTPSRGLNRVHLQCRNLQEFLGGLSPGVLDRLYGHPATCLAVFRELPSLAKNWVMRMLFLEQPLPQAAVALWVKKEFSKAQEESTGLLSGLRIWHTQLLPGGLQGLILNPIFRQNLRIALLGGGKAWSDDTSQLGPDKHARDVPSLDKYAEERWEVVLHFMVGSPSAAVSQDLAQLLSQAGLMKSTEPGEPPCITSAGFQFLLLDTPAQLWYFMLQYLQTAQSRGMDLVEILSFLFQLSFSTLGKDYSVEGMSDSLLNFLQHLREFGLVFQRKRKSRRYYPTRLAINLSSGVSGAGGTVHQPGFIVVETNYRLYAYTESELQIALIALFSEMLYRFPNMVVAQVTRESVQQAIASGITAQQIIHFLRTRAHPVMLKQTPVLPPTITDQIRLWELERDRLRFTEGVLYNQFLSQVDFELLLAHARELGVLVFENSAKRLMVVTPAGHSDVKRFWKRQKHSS
# UniProt Q9Y6M1, sequence (Q9Y6M1 whole entry, looked up): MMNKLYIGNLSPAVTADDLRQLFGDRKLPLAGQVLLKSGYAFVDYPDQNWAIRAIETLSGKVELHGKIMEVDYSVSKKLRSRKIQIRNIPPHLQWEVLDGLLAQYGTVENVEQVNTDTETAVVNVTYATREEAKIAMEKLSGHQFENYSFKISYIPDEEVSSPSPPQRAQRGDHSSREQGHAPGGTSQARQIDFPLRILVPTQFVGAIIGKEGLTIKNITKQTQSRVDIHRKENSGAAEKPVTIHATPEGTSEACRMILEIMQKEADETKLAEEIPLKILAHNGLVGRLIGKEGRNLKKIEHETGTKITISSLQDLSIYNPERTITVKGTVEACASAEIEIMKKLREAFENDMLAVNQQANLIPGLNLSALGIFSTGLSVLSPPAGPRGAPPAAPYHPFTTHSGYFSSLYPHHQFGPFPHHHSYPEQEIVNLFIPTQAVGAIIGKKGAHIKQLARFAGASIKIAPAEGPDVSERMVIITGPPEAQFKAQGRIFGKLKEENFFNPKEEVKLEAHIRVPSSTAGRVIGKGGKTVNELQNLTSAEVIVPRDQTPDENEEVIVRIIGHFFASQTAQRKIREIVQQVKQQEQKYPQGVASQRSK
# UniProt P12081, sequence (P12081 whole entry, looked up): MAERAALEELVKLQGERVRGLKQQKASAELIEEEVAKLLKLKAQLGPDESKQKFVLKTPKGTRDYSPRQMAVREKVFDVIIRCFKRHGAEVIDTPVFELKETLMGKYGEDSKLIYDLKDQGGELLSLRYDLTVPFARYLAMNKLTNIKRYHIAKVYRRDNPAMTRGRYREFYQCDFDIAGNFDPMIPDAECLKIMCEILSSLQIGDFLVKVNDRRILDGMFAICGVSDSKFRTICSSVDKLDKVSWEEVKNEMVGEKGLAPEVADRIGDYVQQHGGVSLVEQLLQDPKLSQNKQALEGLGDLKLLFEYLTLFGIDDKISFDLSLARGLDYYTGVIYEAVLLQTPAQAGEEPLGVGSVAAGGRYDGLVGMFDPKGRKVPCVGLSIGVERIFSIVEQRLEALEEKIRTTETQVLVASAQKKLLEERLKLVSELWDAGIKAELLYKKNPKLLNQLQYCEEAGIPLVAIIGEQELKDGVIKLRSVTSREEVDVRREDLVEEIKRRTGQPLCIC
# UniProt Q92769, sequence (Q92769 whole entry, looked up): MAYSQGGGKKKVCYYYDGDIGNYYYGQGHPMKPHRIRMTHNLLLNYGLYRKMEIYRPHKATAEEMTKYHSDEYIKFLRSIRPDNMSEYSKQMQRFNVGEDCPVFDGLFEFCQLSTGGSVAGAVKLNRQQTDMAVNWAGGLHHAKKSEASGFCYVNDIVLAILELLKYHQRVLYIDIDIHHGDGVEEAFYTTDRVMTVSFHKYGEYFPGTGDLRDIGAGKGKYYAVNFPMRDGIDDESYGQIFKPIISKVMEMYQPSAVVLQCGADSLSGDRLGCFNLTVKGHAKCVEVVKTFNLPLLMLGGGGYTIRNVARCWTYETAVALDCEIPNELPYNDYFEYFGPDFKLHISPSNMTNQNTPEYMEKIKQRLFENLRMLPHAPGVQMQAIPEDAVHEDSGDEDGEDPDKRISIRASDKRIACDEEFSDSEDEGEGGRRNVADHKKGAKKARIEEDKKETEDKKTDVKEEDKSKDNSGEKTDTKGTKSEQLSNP
# UniProt Q9NWZ3, sequence (Q9NWZ3 whole entry, looked up): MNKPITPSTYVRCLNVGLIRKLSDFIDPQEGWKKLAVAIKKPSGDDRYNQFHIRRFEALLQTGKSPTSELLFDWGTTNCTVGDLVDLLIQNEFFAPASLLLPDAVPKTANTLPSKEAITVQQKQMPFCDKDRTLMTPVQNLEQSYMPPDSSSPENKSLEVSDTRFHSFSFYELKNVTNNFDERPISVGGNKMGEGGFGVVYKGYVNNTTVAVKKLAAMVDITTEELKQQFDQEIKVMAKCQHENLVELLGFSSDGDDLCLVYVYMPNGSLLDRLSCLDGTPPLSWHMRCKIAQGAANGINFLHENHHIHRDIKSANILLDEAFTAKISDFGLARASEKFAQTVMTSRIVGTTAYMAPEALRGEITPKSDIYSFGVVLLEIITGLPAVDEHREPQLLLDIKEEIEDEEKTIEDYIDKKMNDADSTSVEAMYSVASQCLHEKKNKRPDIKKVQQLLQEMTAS
# UniProt Q8N201, sequence (Q8N201 whole entry, looked up): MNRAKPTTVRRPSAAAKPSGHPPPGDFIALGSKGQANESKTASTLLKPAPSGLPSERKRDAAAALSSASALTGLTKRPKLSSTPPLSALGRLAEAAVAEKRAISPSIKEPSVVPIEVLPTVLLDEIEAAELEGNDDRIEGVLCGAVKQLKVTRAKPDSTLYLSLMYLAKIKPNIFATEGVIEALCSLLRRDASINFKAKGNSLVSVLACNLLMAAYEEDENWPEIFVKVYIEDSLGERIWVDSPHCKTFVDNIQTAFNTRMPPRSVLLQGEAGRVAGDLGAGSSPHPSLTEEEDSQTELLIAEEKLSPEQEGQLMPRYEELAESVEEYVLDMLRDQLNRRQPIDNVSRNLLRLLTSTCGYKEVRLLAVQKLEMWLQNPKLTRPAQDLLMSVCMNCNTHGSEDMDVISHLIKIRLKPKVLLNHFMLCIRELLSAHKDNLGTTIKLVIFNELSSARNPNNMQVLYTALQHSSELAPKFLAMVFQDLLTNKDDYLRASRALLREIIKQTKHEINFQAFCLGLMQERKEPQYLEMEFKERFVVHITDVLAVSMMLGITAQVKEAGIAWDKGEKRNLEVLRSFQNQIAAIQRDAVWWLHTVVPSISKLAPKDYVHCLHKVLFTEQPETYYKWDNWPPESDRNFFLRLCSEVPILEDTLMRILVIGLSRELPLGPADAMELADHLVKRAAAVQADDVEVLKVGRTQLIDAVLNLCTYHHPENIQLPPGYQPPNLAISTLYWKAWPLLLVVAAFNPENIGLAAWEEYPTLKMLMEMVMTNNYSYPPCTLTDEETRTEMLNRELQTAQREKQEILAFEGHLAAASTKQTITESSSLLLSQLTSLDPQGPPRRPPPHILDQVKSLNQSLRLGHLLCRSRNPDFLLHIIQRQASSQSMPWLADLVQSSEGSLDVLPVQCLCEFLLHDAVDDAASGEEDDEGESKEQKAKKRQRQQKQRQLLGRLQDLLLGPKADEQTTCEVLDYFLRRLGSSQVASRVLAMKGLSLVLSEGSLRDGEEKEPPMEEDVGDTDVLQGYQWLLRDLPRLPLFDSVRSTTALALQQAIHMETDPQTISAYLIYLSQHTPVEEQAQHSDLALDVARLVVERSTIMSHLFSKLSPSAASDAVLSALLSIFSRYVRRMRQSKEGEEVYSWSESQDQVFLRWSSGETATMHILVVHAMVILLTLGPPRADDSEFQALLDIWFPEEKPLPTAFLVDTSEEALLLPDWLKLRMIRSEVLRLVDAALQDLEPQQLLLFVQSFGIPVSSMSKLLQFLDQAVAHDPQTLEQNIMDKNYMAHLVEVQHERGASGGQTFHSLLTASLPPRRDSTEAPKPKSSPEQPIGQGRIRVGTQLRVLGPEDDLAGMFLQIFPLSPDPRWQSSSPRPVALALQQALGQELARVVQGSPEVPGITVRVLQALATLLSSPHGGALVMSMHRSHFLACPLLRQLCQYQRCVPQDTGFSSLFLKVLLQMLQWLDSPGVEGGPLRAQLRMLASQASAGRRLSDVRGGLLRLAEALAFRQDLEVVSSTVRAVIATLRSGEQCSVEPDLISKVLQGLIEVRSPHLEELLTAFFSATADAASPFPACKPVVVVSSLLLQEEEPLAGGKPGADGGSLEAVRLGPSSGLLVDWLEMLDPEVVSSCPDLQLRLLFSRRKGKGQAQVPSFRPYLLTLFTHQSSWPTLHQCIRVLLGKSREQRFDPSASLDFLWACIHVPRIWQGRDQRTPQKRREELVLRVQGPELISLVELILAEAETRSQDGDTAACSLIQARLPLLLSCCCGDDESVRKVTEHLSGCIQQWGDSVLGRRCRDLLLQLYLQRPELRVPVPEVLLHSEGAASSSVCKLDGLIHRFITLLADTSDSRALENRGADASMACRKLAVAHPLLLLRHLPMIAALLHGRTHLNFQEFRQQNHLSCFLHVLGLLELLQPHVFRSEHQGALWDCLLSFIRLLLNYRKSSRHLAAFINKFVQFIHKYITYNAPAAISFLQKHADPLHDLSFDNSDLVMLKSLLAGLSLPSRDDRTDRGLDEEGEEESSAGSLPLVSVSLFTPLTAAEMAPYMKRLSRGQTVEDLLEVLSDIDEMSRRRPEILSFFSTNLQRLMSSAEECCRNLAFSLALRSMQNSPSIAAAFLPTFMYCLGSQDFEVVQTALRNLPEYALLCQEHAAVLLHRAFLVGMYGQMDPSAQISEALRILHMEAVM
# UniProt P04792, sequence (P04792 whole entry, looked up): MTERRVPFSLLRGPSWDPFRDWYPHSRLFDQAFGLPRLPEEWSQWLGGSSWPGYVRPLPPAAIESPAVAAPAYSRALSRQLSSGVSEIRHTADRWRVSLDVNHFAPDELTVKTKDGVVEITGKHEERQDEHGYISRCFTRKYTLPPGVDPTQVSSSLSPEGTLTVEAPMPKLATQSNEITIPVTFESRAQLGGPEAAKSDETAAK
row,Target,log2 fold change
1,GTF2H4 (UniProt Q92759),0.018
2,GSTZ1 (UniProt G3V4T6),0.01
3,HDAC2 (UniProt Q92769),-0.007
4,HEATR6 (UniProt Q6AI08),0.025
5,H4C1 (UniProt P62805),-0.023
6,HECTD3 (UniProt Q5T447),0.02
7,KCT2 (UniProt Q8NC54),-0.001
8,GPX4 (UniProt P36969),-0.006
9,IARS2 (UniProt Q9NSE4),-0.026
10,GTF2H1 (UniProt P32780),0.05
11,GSTM4 (UniProt Q03013),0.029
12,IMPACT (UniProt Q9P2X3),-0.006
13,IGF2BP2 (UniProt Q9Y6M1),0.043
14,GON4L (UniProt Q3T8J9),0.028
15,HK1 isoform 2 (UniProt P19367),-0.009
16,GTF2I (UniProt P78347),0.012
17,KEAP1 (UniProt Q14145),-0.008
18,ISOC2 (UniProt Q96AB3),0.076

row,Target,log2 fold change
1,HSD17B10 (UniProt Q99714),0.004
2,IRAK4 (UniProt Q9NWZ3),0.261 (active)
3,IMMT (UniProt Q16891),-0.03
4,IARS (UniProt P41252),0.01
5,IMPDH2 (UniProt P12268),0.013
6,GNE isoform 2 (UniProt Q9Y223),0.016
7,GTPBP2 (UniProt Q9BX10),0.039
8,HSPB1 (UniProt P04792),-0.003
9,INTS1 (UniProt Q8N201),0.013
10,HSPA8 (UniProt P11142),-0.036
11,HAUS3 (UniProt Q68CZ6),0.043
12,GRB10 (UniProt Q13322),0.015
13,HARS (UniProt P12081),-0.02
14,GMIP (UniProt Q9P107),0.088
15,HK2 (UniProt P52789),0.024
16,IRAK1 (UniProt P51617),0.314
17,GSTCD (UniProt Q8NEC7),0.055
18,HDAC3 (UniProt O15379),0.013

# Compound: CNC(=O)c1ccc(Nc2ncc(C(F)(F)F)c(NCc3nccnc3N(C)S(C)(=O)=O)n2)cc1 [defactinib]
# Assay: as above
# How it was run: as §1
row,Target,log2 fold change
1,GTF2H4 (UniProt Q92759),0.085
2,GSTZ1 (UniProt G3V4T6),0.061
3,HDAC2 (UniProt Q92769),0.006
4,HEATR6 (UniProt Q6AI08),0.011
5,H4C1 (UniProt P62805),-0.02
6,HECTD3 (UniProt Q5T447),0.045
7,KCT2 (UniProt Q8NC54),-0.012
8,GPX4 (UniProt P36969),0.048
9,IARS2 (UniProt Q9NSE4),0.004
10,GTF2H1 (UniProt P32780),0.041
11,GSTM4 (UniProt Q03013),0.006
12,IMPACT (UniProt Q9P2X3),0.013
13,IGF2BP2 (UniProt Q9Y6M1),-0.008
14,GON4L (UniProt Q3T8J9),-0.001
15,HK1 isoform 2 (UniProt P19367),0.001
16,GTF2I (UniProt P78347),0.018
17,KEAP1 (UniProt Q14145),0.014
18,ISOC2 (UniProt Q96AB3),0.121

row,Target,log2 fold change
1,HSD17B10 (UniProt Q99714),-0.029
2,IRAK4 (UniProt Q9NWZ3),0.145
3,IMMT (UniProt Q16891),0.019
4,IARS (UniProt P41252),0.02
5,IMPDH2 (UniProt P12268),0.03
6,GNE isoform 2 (UniProt Q9Y223),-0.011
7,GTPBP2 (UniProt Q9BX10),0.018
8,HSPB1 (UniProt P04792),0
9,INTS1 (UniProt Q8N201),0.019
10,HSPA8 (UniProt P11142),-0.003
11,HAUS3 (UniProt Q68CZ6),-0.023
12,GRB10 (UniProt Q13322),0.003
13,HARS (UniProt P12081),-0.02
14,GMIP (UniProt Q9P107),0.033
15,HK2 (UniProt P52789),0.017
16,IRAK1 (UniProt P51617),0.086
17,GSTCD (UniProt Q8NEC7),-0.002
18,HDAC3 (UniProt O15379),-0.023
